Experimental data from PubChem BioAssay AID2314 (National Center for Advancing Translational Sciences (NCATS), 2010).
The campaign covered roughly 300,000 compounds. About 37,000 (12%) were called active. The sample as a whole holds a higher share of actives than the screen did. Values without a mark were called inactive. Rule as the data show it: active = max response mostly above about 13% (no sharp cut-off); inactive = mostly below about 14%.

assay: Cycloheximide Counterscreen for Small Molecule Inhibitors of Shiga Toxin; conditions: cell reporter, cycloheximide protein synthesis inhibition counterscreen; hits give high values; also: read at 38.3 µM for the half of the compounds with a filed dose; 0% is about no effect

In order of rising max response:
1. Cc1cc(C(=O)NNC(=O)CCC2CCCCC2)c(C)o1  -7.16%
2. CC(=O)c1ccc(NC(=O)CCNS(=O)(=O)c2cc(Br)cnc2N)cc1  -6.69%
3. CCc1ccccc1NC(=O)CN(C)S(=O)(=O)c1ccc2c(c1)c(=O)n(C)c(=O)n2C  -5.59%
4. Cc1cc(Br)ccc1NC(=O)c1sc2ncn(CC(=O)N3CCN(c4ccccn4)CC3)c(=O)c2c1C  -5.58%
5. O=C(NCCN1CCOCC1)/C(=C/c1ccc(F)cc1)NC(=O)c1ccccc1  -4.36%
6. Cc1cccc(C)c1NC(=S)N(Cc1cccnc1)Cc1ccccc1Cl  -3.98%
7. O=C(Cc1cc(=O)[nH][nH]1)N/N=C/c1ccccc1[N+](=O)[O-]  -3.9%
8. Cc1cc(O)c(C2(O)C(=O)Nc3ccccc32)cc1C (centres undefined)  -3.78%
9. COc1ccccc1NC(=O)C1=C(C)NC(=O)NC1c1ccc(C)s1 (centres undefined)  -3.68%
10. O=c1c2ccccc2nc(-c2ccco2)n1-c1ccc(Br)cn1  -3.55%
11. O=C(CCn1c(SCC(=O)c2ccccc2)nc2ccccc2c1=O)NCc1ccc(F)cc1  -3.48%
12. CCN(CC)c1ccc(C(=O)N/N=C/c2ccc(N3CCOCC3)cc2)cc1  -3.32%
13. COc1ccc(C2(O)C(=O)Nc3ccccc32)cc1 (centres undefined)  -3.25%
14. CCCCn1c(=S)[nH]c2cc(S(=O)(=O)N3CCCCC3)ccc21  -3.25%
15. CC(=O)NC1=NN(C(C)=O)C(C)(c2ccc(C)cc2)S1 (centres undefined)  -3.23%
16. Cc1cc(C)c(OCC(=O)N/N=C/c2ccco2)c(C)c1  -3.21%
17. C/C(=N\c1nc2ccccc2n1C)c1cc(Cl)ccc1O  -3.14%
18. N#Cc1ccccc1NC(=O)COc1c(Br)cc(Br)c2cccnc12  -3.08%
19. CC(=O)N/N=C/c1cc2c(cc1[N+](=O)[O-])OCO2  -3%
20. O=C(CCC1CCCN(C(=O)c2ccc(F)c(F)c2)C1)N1CCN(c2ccccn2)CC1 (centres undefined)  -2.81%
21. CC(=O)Nc1ccc(NS(=O)(=O)c2ccc3c(c2)NC(=O)CC(=O)N3)cc1  -2.79%
22. CCOC(=O)[C@H]1[C@H]2COc3cc(OC)ccc3[C@@H]2N2C(=O)N(c3ccc(Br)cc3)C(=O)[C@@]12C  -2.74%
23. Cc1ccc(S(=O)(=O)c2c[nH]c3ccc(C)cc3c2=O)cc1  -2.63%
24. CCN(CCCNC(=O)c1ccc2c(c1)NC(=O)CN2C)c1cccc(C)c1  -2.58%
25. O=C(NNS(=O)(=O)c1ccccc1C(F)(F)F)c1cc2ncc(C(F)(F)F)cc2s1  -2.52%
26. Cc1ccc(CS(=O)(=O)CCC(=O)NCc2ccc(F)cc2)cc1  -2.44%
27. Cc1cc2c(c(=O)n1Cc1ccccc1)C1O[C@](CCCCN3C(=O)c4ccccc4C3=O)(Cc3ccccc31)O2  -2.41%
28. CC(C)(C)[Si](OCC[C@@H]1C[C@@]1(C)[C@@H](NP(=O)(c1ccccc1)c1ccccc1)c1ccccc1)(c1ccccc1)c1ccccc1  -2.22%
29. Cc1c(C(=O)Nc2cccc(Cl)c2)cn2c(nc3ccccc32)c1C#N  -2.2%
30. CCOc1ccc2[nH]c3nc(SCC(=O)NC4CCCC4)nnc3c2c1  -2.15%
31. O=C(c1cncc(Br)c1)N1CCN(c2ccc([N+](=O)[O-])cc2)CC1  -2.1%
32. Cc1cc2ncn(CCCCOc3ccccc3)c2cc1C  -2.02%
33. COC(=O)c1c(NC(C)=O)sc(C(=O)Nc2ccccc2OC)c1C  -2%
34. Cc1cc(Nc2ccc(N3CCOCC3)cc2)c2cccc(C)c2n1  -1.97%
35. C/C(=N\NC(=O)Cc1ccc(F)cc1)c1ccc(F)cc1  -1.95%
36. CN(C)c1ccc(/C=N/Nc2cc(N3CCOCC3)nc(N3CCOCC3)n2)cc1  -1.93%
37. CCNC(=O)COC(=O)/C=C/c1c(C)nn(Cc2cccc(OC)c2)c1Cl  -1.93%
38. CC1CCN(CC(O)COc2ccc(C(=O)c3ccccc3)cc2)CC1 (centres undefined)  -1.82%
39. Cc1ccc(-c2cc(C(=O)N/N=C/C=C/c3ccccc3)n[nH]2)o1  -1.74%
40. COc1ccc2ccccc2c1/C=N/NC(=O)c1cc(C)[nH]n1  -1.72%
41. Cc1ccc(C)c(S(=O)(=O)Nc2cc(C)on2)c1  -1.71%
42. CCCS(=O)(=O)N1CCC(CCOc2ccccc2)(C(=O)OCC)CC1  -1.66%
43. COc1ccc(N(CC(=O)Nc2cccc3ccccc23)S(C)(=O)=O)c(OC)c1  -1.55%
44. COc1ccc2cc1Oc1ccc(cc1)C[C@H]1c3cc(c(OC)cc3CCN1C)Oc1c(O)c(OC)cc3c1[C@H](C2)N(C)CC3  -1.4%
45. S=c1[nH]nc(-c2ccco2)n1/N=C/c1ccccc1  -1.31%
46. COc1cccc(NC(=O)Cn2cnc3sc(C)c(S(=O)(=O)N4CCN(C)CC4)c3c2=O)c1  -1.26%
47. Cc1nc2cc(C(F)(F)F)ccc2n1CCNc1nc(-c2cc(Cl)c(N)c(Cl)c2)cs1  -1.25%
48. O=C(N/N=C/c1cc([N+](=O)[O-])ccc1O)/C(=C\c1cccs1)NC(=O)c1ccccc1  -1.19%
49. CCCCN1C(=O)/C(=C2/Sc3ccc(Cl)cc3N2CC)SC1=S  -0.782%
50. O=C(CN1C(=O)COc2ccc(Cl)cc21)N1CCOCC1  -0.636%
51. CC(=O)Oc1c(C(=O)c2nnc(C)o2)c(=O)n(Cc2ccccc2)c2ccccc12  -0.619%
52. CCOC(=O)C(C)n1cnc2sc(C)c(C)c2c1=O (centres undefined)  -0.534%
53. COC(=O)c1ccc2ccccc2c1OC1OC(CO)C(O)C(O)C1NC(C)=O (centres undefined)  0.801%
54. CN1C(=O)C2(OCCCO2)c2cc(Cl)ccc21  0.948%
55. O=C(Nn1c(-c2ccccc2)nc2ccccc2c1=O)c1ccc([N+](=O)[O-])cc1  1.01%
56. CC(=O)N/C(=C/c1ccc(OC(F)F)cc1)C(=O)O  1.24%
57. Nc1nnnn1/N=C/c1cc([N+](=O)[O-])ccc1O  1.42%
58. O=C(N/N=C\c1cccc(Br)c1)c1ccccc1-n1cccc1  1.75%
59. O=c1cc(CCl)nc2scc(-c3ccccc3)n12  3.02%
60. CN1C=CC=C/C1=C1\SC(=S)N(Cc2ccccc2)C1=O  3.74%
61. COc1cccc(CNS(=O)(=O)c2ccc3c(c2)N(C(C)=O)CCS3)c1  3.83%
62. CCCC(O)(CCC)C(=O)NN(C(=O)CCl)c1cccc(C)c1  4.6%
63. CC(C)(C)c1cc(NC(=O)NN2CCOCC2)nn1-c1c(Cl)cc(Cl)cc1Cl  6.4%
64. CCOC(=O)CSc1nc2ccc(C)cc2n2cnnc12  7.14%
65. C/C(CC(=O)N1CCN(C=O)CC1)=N\NC(=O)c1ccc(Br)cc1  7.55%
66. Brc1ccc2c(c1)[C@H]1OCC[C@H]1[C@@H](c1cccs1)N2  8.72%
67. CC(/C=N/NC(=O)c1ccncc1)=C\c1ccco1  10.3%
68. Cc1nn(CC(=O)NC2CCCCC2)c(=O)c2cccn12  10.6%
69. CC(C)c1cc(C(=O)O)n[nH]1  10.8%
70. O=C(/C=C/c1ccc(Cl)c([N+](=O)[O-])c1)c1ccc(O)cc1  11.3%
71. COc1ccc(CCNC(=O)CCNS(=O)(=O)c2cc(Br)cnc2N)cc1OC  13.2%
72. CNC(=S)N/N=C/c1ccc(N2CCOCC2)s1  13.7%
73. Cc1ccc(CNS(=O)(=O)c2ccc3c(c2)N(C)CCO3)cc1  13.9%
74. COC(=O)c1ccccc1NC(=O)c1ccc(C#N)cc1  14.4%
75. COc1ccc(-c2ccc(OC)c(C3C4C=CCC(C)C4C(=O)N3Cc3ccccc3)c2)cc1C (centres undefined)  28.8%

In the case of `CCCCN1C(=O)/C(=C2/C=CC=CN2C)SC1=S`, the max response is reported as 18.7% (active).
For `O=C(O)CC/C(=N\NC(=O)c1ccc(F)cc1)c1ccc(Br)cc1`, the max response was 35% (active).
In the case of `Cn1c(-c2ccco2)nc2cc3ccccc3cc21`, the max response is reported as 16.7% (active).
In the case of `Cc1cc(C(=O)N/N=C/c2ccc(N3CCOCC3)cc2)c(C)o1`, the max response is reported as 26.5% (active).
For `Cc1ccccc1N/N=C/c1ccc(N2CCOCC2)cc1`, the max response was 21.1% (active).
With `Cc1cc(C(=O)N/N=C\C(Br)=C\c2ccccc2)c(C)o1` the max response was 32.4% (active).
For `Cc1cc(C(=O)N/N=C/c2ccccc2[N+](=O)[O-])c(C)o1`, the max response was 35% (active).
With `CC(=C/c1ccccc1)/C=N/NC(=O)c1cc(C)oc1C` the max response was 34.8% (active).
With `CC(C)c1cc(C(=O)N/N=C/C(Br)=C/c2ccccc2)n[nH]1` the max response was 14.6% (active).
For `Cn1c(Nc2cccc(Cl)c2)nc2ccccc21`, the max response was 33.5% (active).
In the case of `O=C1Nc2ccccc2C12Nc1ccccc1S2` (centres undefined), the max response is reported as 33.2% (active).
With `Cc1c(C(N)=O)sc2ncn(CCOc3ccccc3)c(=O)c12` the max response was 17.6% (active).
With `Cc1cccc(OC(=O)c2sc3ncn(C)c(=O)c3c2C)c1` the max response was 32.8% (active).
In the case of `Cc1ccc(C(=O)/C=C/c2c(C)nn(-c3ccccc3)c2Cl)cc1`, the max response is reported as 37.8% (active).
In the case of `Cc1nn(-c2ccccc2)c(Cl)c1/C=C/C(=O)c1ccc(O)cc1`, the max response is reported as 17% (active).
With `O=C(Nn1c(SCc2ccc([N+](=O)[O-])cc2)nc2ccccc2c1=O)c1ccc(F)cc1` the max response was 116% (active).
With `COc1ccccc1NC(=O)c1ccc(C)s1` the max response was 64% (active).
In the case of `O=[N+]([O-])c1ccc(O)c(/C=N/Nc2ccccc2[N+](=O)[O-])c1`, the max response is reported as 15.6% (active).
In the case of `CC(/C=N/NC(=O)c1cc(-c2ccc3ccccc3c2)n[nH]1)=C\c1ccco1`, the max response is reported as 22.2% (active).
